Our source for the outcome values is PubChem BioAssay AID720517 (National Center for Advancing Translational Sciences (NCATS), 2013).

Records with an inconclusive call do not appear. The source made the active and inactive calls. Calls follow the shape of the dose curve; as a rule, active = well fitted activation curve with a large enough effect; inconclusive = small, poorly fitted or top-dose-only effect; inactive = flat fitted curve, though single readings scatter.

This assay in a line: qHTS for Inhibitors of Cell Surface uPA Generation: FP59 Counterscreen for Cherry-picked Compounds. Particulars: FP59 anthrax toxin cytotoxicity counterscreen, cells; series mostly up to 115 µM.

Consider `COc1ccc(-c2nn(CCC#N)cc2C(=O)Nc2ccccc2)cc1OC`, for which the call was inactive. Under `O=C(c1ccc(F)c([N+](=O)[O-])c1)N1CC2CC(C1)c1cccc(=O)n1C2` (stereo not given) stands “inactive”. Turning to `CCOC(=O)c1ccc(N=Cc2c(O)n(-c3ccc(OC)cc3)c(=S)[nH]c2=O)cc1`, the call was inactive. `O=P1(NCCCl)OCCCN1CCCl` (stereo not given): the compound was classed as inactive.

Regarding `O=c1[nH]c(=O)n(-c2ccc(Cl)cc2)c(O)c1C=Nc1ccc(S(=O)(=O)Nc2nccs2)cc1`, the outcome was inactive.

Turning to `CCCCCn1c(=O)c(C(=O)Nc2ccccn2)c(O)c2ccccc21`, the call was inactive. Under `COCC(=O)N1Cc2ccccc2-n2nncc2C1` stands “inactive”. For `c1cncc(C2CCCCN2)c1` (stereo not given), the call was inactive. For the compound `COc1ccccc1NC(=O)N1C[C@@H]2C[C@@H](C1)c1cccc(=O)n1C2`, the compound was called inactive. `O=c1[nH]c(=O)n(CCc2ccccc2)c(O)c1C=NC1CC1`: the compound was classed as inactive. With `COc1ccccc1N1CCN(Cc2ccc(SC)cc2)CC1`, the outcome was inactive. For `Cc1ccc(-n2c(O)c(C=NCCN3CCNCC3)c(=O)[nH]c2=S)cc1` the value was “inactive”; for `Cc1ncc(CN2CCCC(C(=O)c3cccc(OC(C)C)c3)C2)s1` (stereo not given), “inactive”. As to `COc1ccc(-c2nn(CCC#N)cc2C(=O)Nc2cccc([N+](=O)[O-])c2)cc1OC`, the call was inactive. Regarding `Cc1cc(C(=O)NP(=O)(N2CCOCC2)N2CCOCC2)c(C)n1C1CC1`, the compound was called inactive.

In the case of `COC(=O)C1=C(c2cccc(OC)c2OC)C[C@@H]2CC[C@H]1N2C(=O)NC1CC1`, the compound was called inactive. Take `CCOc1ccc(CN2CCN(C(=O)Cc3ccccc3)CC2)cc1`: the outcome was inactive. As for `Cc1ccccc1O`, the call was inactive.

For `FC(F)(F)Oc1ccc(NC2=NCCCS2)cc1`, the compound was called inactive.

For the compound `C[N+](C)(C)CCOC(=O)CBr`, the outcome was inactive.
